POLI inh: blocks human DNA polymerase iota activity. Q9UNA4. Pol iota fluorescent replication assay, 10 min. Potency, µM (doses to about 115 µM), for inactives: at the top dose activity, negative = inhibition, actives largely listed as inhibitors. actives 1% (n = 390,000)
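Fluorescent replication assay read twice, at 0 min and 10 min after adding 50 nM (final) substrate. Enzyme (10 nM) and compounds were first incubated 15 min at room temperature; enzyme-free buffer wells were negative controls.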
Pol beta inh: blocks human DNA polymerase beta activity; P06746; Pol beta primer extension/strand displacement, fluorescence kinetic; Potency, µM (titrated, usually from 114 µM), for the others: top-dose activity change, negative = inhibition, hits mostly inhibitors; actives 1.3% (n = 340,000); AID 485314; further: on the % scale 0 is the no-effect control and ±100 the full control effect
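Homogeneous kinetic assay of primer extension and strand displacement by 10 nM Pol beta, preincubated 15 min at room temperature with compound before 50 nM substrate (final) was added. Read at 0 and 10 min; four-parameter Hill fit.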
POLK inh: blocks human DNA polymerase kappa activity; Q9UBT6; purified Pol kappa, fluorescent DNA synthesis assay, 10 min; Potency, µM (series often up to 107 µM), for the others: top-dose activity, negative = inhibition, actives largely listed as inhibitors; actives 0.53% (n = 400,000); further: on the % scale 0 is the no-effect control and ±100 the full control effect
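First, compounds were pin-transferred onto 10 nM Pol kappa. After 15 min at room temperature, substrate was added to 50 nM final. Fluorescence was then measured kinetically at 0 and 10 min.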
WRN helicase inh: WRN helicase (human) inhibition; actives 0.46% (n = 360,000); Potency, µM (series often up to 114 µM), for inactives: top-dose activity change, negative = inhibition, usual class: inhibitors; Q14191; WRN helicase unwinding, fluorescent forked duplex, kinetic; further: on the % scale 0 is the no-effect control and ±100 the full control effect; nearly all actives have a fitted effect of over 55% in size
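Primary qHTS, 1536-well format. 20 nM WRN + compound, 15 min RT; start with 100 nM forked fluorophore/quencher duplex, 2 mM ATP (final); kinetic read ex 525/em 598 nm.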
Pol eta inh: inhibitors of human DNA polymerase eta; Q9Y253; recombinant Pol eta, fluorescent DNA replication assay; Potency, µM (highest dose often 114 µM), for inactives: at the highest dose activity change, negative = inhibition, usual class: inhibitors; actives 1.2% (n = 390,000); AID 588591; further: on the % scale 0 is the no-effect control and ±100 the full control effect
Target sequence (Q9Y253 whole entry, looked up): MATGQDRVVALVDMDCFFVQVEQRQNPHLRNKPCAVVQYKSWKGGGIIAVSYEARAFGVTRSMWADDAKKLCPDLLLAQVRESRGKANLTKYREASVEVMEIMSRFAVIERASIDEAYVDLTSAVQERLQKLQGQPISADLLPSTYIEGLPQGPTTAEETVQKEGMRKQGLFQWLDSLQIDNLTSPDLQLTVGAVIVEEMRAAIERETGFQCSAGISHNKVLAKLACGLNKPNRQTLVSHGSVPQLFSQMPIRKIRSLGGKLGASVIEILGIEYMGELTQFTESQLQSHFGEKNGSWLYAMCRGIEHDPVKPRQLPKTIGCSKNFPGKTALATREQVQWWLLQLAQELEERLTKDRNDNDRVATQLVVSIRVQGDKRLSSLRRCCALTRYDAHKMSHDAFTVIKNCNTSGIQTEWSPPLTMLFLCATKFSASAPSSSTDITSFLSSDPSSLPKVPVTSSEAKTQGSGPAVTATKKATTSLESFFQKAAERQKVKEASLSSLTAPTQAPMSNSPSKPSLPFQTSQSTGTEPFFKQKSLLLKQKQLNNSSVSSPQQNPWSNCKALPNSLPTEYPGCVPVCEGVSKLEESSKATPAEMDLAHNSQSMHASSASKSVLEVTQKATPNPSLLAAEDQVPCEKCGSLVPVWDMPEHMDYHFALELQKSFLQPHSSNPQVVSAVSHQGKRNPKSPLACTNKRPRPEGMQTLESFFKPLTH
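Pol eta at 10 nM preincubated with compounds 15 min at room temperature; reaction started with fluorescent substrate (50 nM final) and read kinetically at 0 and 10 min.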
FEN1 inh: human FEN1 inhibition | P39748 | Recombinant FEN1 flap cleavage, fluorescence, 15 min | Potency, µM (highest dose often 114 µM), without a hit: at the highest dose activity change, negative = inhibition, hits mostly inhibitors | actives 0.35% (n = 390,000); further: on the % scale 0 is the no-effect control and ±100 the full control effect; nearly all actives have a fitted effect of over 65% in size
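Read-out was taken twice, immediately and after 15 min, following addition of 50 nM substrate to 10 nM FEN1 that had sat with test compound for 15 min at room temperature. Curves came from a four-parameter Hill model.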
* hit, by the source's call; u = inconclusive; x = not tested or not shown; [ ] = remark or other dose. Compounds with a hit are over-represented: about 2.4% of the library has one in this group of screens. The call rests on the fitted dose curve; in most records, active means well fitted curve in the direction sought with a large enough effect; inconclusive means small, poorly fitted or top-dose-only effect, or another doubt; inactive means no such curve, though single readings can be large; an effect the other way counts as inactive or inconclusive. Potency means the concentration at half of the fitted maximal effect.

SMILES | POLI inh | Pol beta inh | POLK inh | WRN helicase inh | Pol eta inh | FEN1 inh
CCCn1c(/C=C/c2ccccc2)nc2ccccc21 | 24% | -9% | -19%[60.1 µM] | -1% | -15% | -1%
COc1cc(-c2noc(-c3ccc(N(C)C)c([N+](=O)[O-])c3)n2)cc(OC)c1OC | u | 28µM* | -10% | x | -18% | -16%
O=c1c2ccccc2oc2ccc(-c3ccoc3)cc12 | 14µM* | x | u | x | x | u
CC1=C(C)C(=O)N(c2ccccn2)C1=O | 9% | 9% | -1% | 0% | -13% | 8%
CC(C)S(=O)(=O)C1=NSC2=NC(=O)/C(=C\c3ccc(OC(=O)c4ccco4)cc3)C(=N)N21 | 13% | 23% | -1% | -22% | u | -4%
CCNc1nc(Cl)nc(-c2cn(-c3ccccc3)c3ccccc23)n1 | -18% | 79µM* | -8% | -1% | 3% | 9%
CN1CCc2cc3c(c4c2[C@H]1[C@H](O)c1ccccc1-4)OCO3 | u | 45µM* | u | 13% | -24% | 40µM*
COc1cc(-c2cnc3c(NC=O)cc(-c4cccc(C(=O)NCCN(C)C)c4)cn23)cc(OC)c1OC | x | x | x | 20µM* | x | x
O=C(CCN1C(=O)/C(=C/c2cccs2)SC1=S)Nc1ccc(O)cc1 | -6% | 21% | 1% | 6% | -18% | -1%
CCOc1ccc(CCNC(=O)c2cnc3sc(N4CCCC4)nn3c2=O)cc1 | 11% | -11% | -16% | x | -13% | 21%
CCN(C(=O)COC(=O)/C(C#N)=C/c1ccc(N(C)C)cc1)C1CCS(=O)(=O)C1 (configuration not stated) | 56µM* | x | u | u | -19% | 0%
COc1ccc(CCNC(=O)Cn2c(=O)n(-c3ccc(OC)c(OC)c3)c(=O)c3ccccc32)cc1OC | u | 23% | 79µM* | x | -1% | -12%
O=S(=O)(c1ccc(Oc2ccc(-c3nnco3)cc2)nc1)N1CCC(Cc2ccccc2)CC1 | -6% | u | -15% | 5% | 45µM* | 1%
Cn1c(SCC(=O)NCc2ccco2)nnc1-c1cccc(NC(=O)c2ccccc2)c1 | 25% | x | 11% | x | x | 13%
Cc1ccc2oc(=O)c(/C=C(\O)c3ccco3)nc2c1 | 46% | 29% | -9% | 1% | -23% | 9%
CCOC(=O)c1cc2c(=O)n3ccccc3nc2n(Cc2ccco2)c1=NC(=O)c1cccnc1 | u | 18µM* | -38% | u | u | -2%
O=C(O)CCc1ccc(-c2ccc(Br)cc2)n1-c1ccc(O)cc1 | u | 2% | -2% | -8% | -7% | 1%
COc1ccc(-c2coc3c(C)c4oc(=O)c(CCC(=O)O)c(C)c4cc23)cc1 | u | u | -41% | u | 50µM* | -32%
N#Cc1ccc(CN2C(=O)c3ccccc3Sc3ccc(C(=O)OCc4ccco4)cc32)cc1 | 27% | -7% | -4%[60.1 µM] | x | -14% | -1%
Cc1cccc(NC(=O)c2oc3ccc(S(=O)(=O)N4CCC5(CC4)OCCO5)cc3c2C)c1C | 12% | -12% | -14%[60.1 µM] | x | -18% | 3%
Cc1cc(C(=O)CSc2nnc3ccccn23)c(C)n1-c1ccccc1 | 27% | 29% | -2% | 21% | -11% | 4%
COc1ccc2c(=O)c3c(=O)n(Cc4ccco4)c(-c4ccccc4)nc3oc2c1 | 1% | -12% | -10% | -8% | 4% | -7%
CSCCC(NS(=O)(=O)c1ccc(Cl)cc1)C(=O)O (configuration not stated) | 27% | -9% | -1% | -2% | -13% | -6%
O=C1C=CC(=O)N1c1cccc(-c2ccccc2)c1 | u | 0% | -15% | 32µM* | u | 1%
Cn1ccsc1=NC(=O)c1ccc(=O)[nH]c1 | 18% | 1% | 11% | 9% | -7% | 7%
SMILES | POLI inh | Pol beta inh | POLK inh | WRN helicase inh | Pol eta inh | FEN1 inh
NC(=O)c1cc[n+](CC2=C(C(=O)O)N3C(=O)[C@@H](NC(=O)C(c4ccccc4)S(=O)(=O)[O-])[C@H]3SC2)cc1 (some centres not stated) | 0.79µM* | -21% | 1µM* | x | -100% | 2.2µM*
Cc1ccc(NC(=O)Nc2cnc3ccccc3c2)cc1 | -5% | 20µM* | -10% | -20% | -10% | 9%
O=C(N/N=C\C=C\c1ccc(Br)cc1)c1ccc2c(c1)OCO2 | u | 35µM* | -13% | -17% | -18% | 0%
O=C(O)CCc1c2ccc(=O)c(O)c-2oc2c(O)c(O)ccc12 | u | x | -46% | x | x | 1.4µM*
CCCc1nc2sc3ccccc3c(=O)c2c(=O)n1Cc1ccco1 | u | 50µM* | u | -22% | u | -4%
COc1cc2c(cc1/C=C1/NC(=O)N(CC(=O)Nc3ccccc3)C1=O)OCO2 | -28% | 11% | -16% | -14%[57.1 µM] | -3% | -1%
Nc1cc(C(=O)OCC(=O)c2ccc(CC(=O)N3CCOCC3)s2)ccc1Cl | 13µM* | x | u | -28% | 28µM* | -21%
Cc1cc(NC(=O)Cn2nc(-c3cccs3)ccc2=O)cc(C)c1Br | -3% | -1% | -5% | -1%[57.1 µM] | -5% | 7%
Cc1nc2ccc([N+](=O)[O-])cc2c(=O)n1Cc1cccc(Br)c1 | 20% | 79µM* | -10% | 6% | -3% | -21%
O=C(Cn1cnc2c(nnn2-c2ccccc2)c1=O)NCc1ccc(F)cc1 | u | u | -42% | -19% | -1% | -17%
Cc1ccc2c(=O)cc(C(=O)Nc3nc4ccc(Cl)cc4s3)oc2c1 | 5% | -1% | 3% | x | 2% | 17%
CC(C)c1ccc(/C=C/c2[nH]c(=O)[nH]c(=O)c2[N+](=O)[O-])cc1 | u | 2% | -7% | 2% | u | -15%
